Experimental findings from PubChem BioAssay (EPA / NIEHS) are described below.

Some structures have more than one record in an assay (separate samples or runs), and their calls can disagree. Active and inactive are the calls of the source. How the source made its calls: active means hit-call score of the fitted dose curve at least 0.9, where 1 is the maximum; inactive means score below 0.9.

Read-out in the first assay: Macrophage colony-stimulating factor (MCSF), CSF1 (gene 1435)
The experiment in a line: BSK_CASM3C_MCSF: BioMAP Diversity Plus: CASM3C Assay for Macrophage colony-stimulating factor (MCSF) Biomarker Activity (AID 2283044).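 Further: M-CSF protein amount quantified by ELISA after 24 h exposure.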 The following applies: primary human coronary artery smooth muscle cells; actives raise or lower the signal.
For the compound `O=C(O)C(F)(F)C(F)(F)C(F)(F)C(F)(F)C(F)(F)C(F)(F)C(F)(F)F`, the result was inactive.

Turning to `COP(=O)(OC)OC=C(Cl)Cl`, the result was inactive.

Regarding `COP(=S)(OC)Oc1ccc([N+](=O)[O-])cc1`, the outcome was inactive.

Turning to `O=C(NC(=O)c1c(F)cccc1F)Nc1ccc(OC(F)(F)C(F)OC(F)(F)F)c(Cl)c1` (stereo unspecified), the result was inactive.

For `CCc1ccc(C(=O)NN(C(=O)c2cc(C)cc(C)c2)C(C)(C)C)cc1`, the result was inactive.

For the compound `COC(=O)c1ccccc1S(=O)(=O)NC(=O)N(C)c1nc(C)nc(OC)n1`, the result was inactive.

With `COC(=O)c1ccccc1CS(=O)(=O)NC(=O)Nc1nc(OC)cc(OC)n1`, the outcome was inactive.

`O=C(O)CCCOc1ccc(Cl)cc1Cl`: the result was inactive.

Consider `O=[N+]([O-])/N=C1\NCCN1Cc1ccc(Cl)nc1`, for which the result was inactive.

As for `Cc1[nH]c(=O)n(C(C)(C)C)c(=O)c1Cl`, the outcome was inactive.

For `CC(C)(C)C(O)C(Oc1ccc(Cl)cc1)n1cncn1` (stereo unspecified), the outcome was inactive.

Regarding `CCOCN(C(=O)CCl)c1c(C)cccc1CC`, the result was inactive.

`[2H]C1([2H])[n+]2ccccc2-c2cccc[n+]2C1([2H])[2H]`: the outcome was inactive.

Consider `CCOc1nc(NC)nc(NC(=O)NS(=O)(=O)c2ccccc2C(=O)OC)n1`, for which the result was inactive.

`Cc1cc(C)nc(NC(=O)NS(=O)(=O)c2ccccc2C(=O)OC2COC2)n1`: the outcome was inactive.

For `COc1nn(CSP(=S)(OC)OC)c(=O)s1`, the result was inactive.

`Oc1ccc(Cl)cc1Cc1ccccc1`: the AC50 was 29.6 µM (active) [middle of 7 runs].

Take `CCOC1Oc2ccc(OS(C)(=O)=O)cc2C1(C)C` (stereo unspecified): the result was inactive.

`ClC1C(Cl)C(Cl)C(Cl)C(Cl)C1Cl` (stereo unspecified): the AC50 was 32.4 µM (active) and the outcome was inactive.

Turning to `N#CN`, the outcome was inactive.

As for `CC1(c2ccc(Oc3ccccc3)cc2)OC(=O)N(Nc2ccccc2)C1=O` (stereo unspecified), the outcome was inactive.

Take `CCCN(CCC)c1c([N+](=O)[O-])cc(C(F)(F)F)cc1[N+](=O)[O-]`: the outcome was inactive.

For `COc1cc(OC)nc(NC(=O)NS(=O)(=O)c2cc(NC=O)ccc2C(=O)N(C)C)n1`, the outcome was inactive.

Consider `O=S(=O)(O)C(F)(F)C(F)(F)C(F)(F)C(F)(F)C(F)(F)C(F)(F)C(F)(F)C(F)(F)F`, for which the outcome was inactive.

`N#Cc1c(Cl)c(Cl)c(Cl)c(C#N)c1Cl`: the AC50 was 3.31 µM (active).

As for `O=[N+]([O-])c1c(Cl)c(Cl)c(Cl)c(Cl)c1Cl`, the result was inactive.

Read-out in the next assay: Low-density lipoprotein receptor (LDLR), LDLR (gene 3949)
Kind of assay: BSK_CASM3C_LDLR: BioMAP Diversity Plus: CASM3C Assay for Low-density lipoprotein receptor (LDLR) Biomarker Activity (AID 2283045).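 Further: LDLR protein level on the cell surface quantified by ELISA.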 The following applies: primary human coronary artery smooth muscle cells; actives raise or lower the signal.
`O=C(O)C(F)(F)C(F)(F)C(F)(F)C(F)(F)C(F)(F)C(F)(F)C(F)(F)F`: the result was inactive.

With `COP(=O)(OC)OC=C(Cl)Cl`, the result was inactive.

Consider `COP(=S)(OC)Oc1ccc([N+](=O)[O-])cc1`, for which the outcome was inactive.

Consider `O=C(NC(=O)c1c(F)cccc1F)Nc1ccc(OC(F)(F)C(F)OC(F)(F)F)c(Cl)c1` (stereo unspecified), for which the outcome was inactive.

In the case of `CCc1ccc(C(=O)NN(C(=O)c2cc(C)cc(C)c2)C(C)(C)C)cc1`, the result was inactive.

As to `COC(=O)c1ccccc1S(=O)(=O)NC(=O)N(C)c1nc(C)nc(OC)n1`, the outcome was inactive.

Consider `COC(=O)c1ccccc1CS(=O)(=O)NC(=O)Nc1nc(OC)cc(OC)n1`, for which the outcome was inactive.

Consider `O=C(O)CCCOc1ccc(Cl)cc1Cl`, for which the result was inactive.

Consider `O=[N+]([O-])/N=C1\NCCN1Cc1ccc(Cl)nc1`, for which the outcome was inactive.

On to `Cc1[nH]c(=O)n(C(C)(C)C)c(=O)c1Cl`, for which the outcome was inactive.

For `CC(C)(C)C(O)C(Oc1ccc(Cl)cc1)n1cncn1` (stereo unspecified), the result was inactive.

As for `CCOCN(C(=O)CCl)c1c(C)cccc1CC`, the outcome was inactive.

Turning to `[2H]C1([2H])[n+]2ccccc2-c2cccc[n+]2C1([2H])[2H]`, the result was inactive.

In the case of `CCOc1nc(NC)nc(NC(=O)NS(=O)(=O)c2ccccc2C(=O)OC)n1`, the result was inactive.

`Cc1cc(C)nc(NC(=O)NS(=O)(=O)c2ccccc2C(=O)OC2COC2)n1`: the outcome was inactive.

Turning to `COc1nn(CSP(=S)(OC)OC)c(=O)s1`, the outcome was inactive.

In the case of `Oc1ccc(Cl)cc1Cc1ccccc1`, the AC50 was 29.1 µM (active) [middle of 5 runs] and the result was inactive.

With `CCOC1Oc2ccc(OS(C)(=O)=O)cc2C1(C)C` (stereo unspecified), the outcome was inactive.

`ClC1C(Cl)C(Cl)C(Cl)C(Cl)C1Cl` (stereo unspecified): the concentration at half-maximal activity (AC50) was 27.8 µM (active) and the outcome was inactive.

Consider `N#CN`, for which the outcome was inactive.

In the case of `CC1(c2ccc(Oc3ccccc3)cc2)OC(=O)N(Nc2ccccc2)C1=O` (stereo unspecified), the result was inactive.

Consider `CCCN(CCC)c1c([N+](=O)[O-])cc(C(F)(F)F)cc1[N+](=O)[O-]`, for which the outcome was inactive.

On to `COc1cc(OC)nc(NC(=O)NS(=O)(=O)c2cc(NC=O)ccc2C(=O)N(C)C)n1`, for which the outcome was inactive.

For the compound `O=S(=O)(O)C(F)(F)C(F)(F)C(F)(F)C(F)(F)C(F)(F)C(F)(F)C(F)(F)C(F)(F)F`, the outcome was inactive.

For the compound `N#Cc1c(Cl)c(Cl)c(Cl)c(C#N)c1Cl`, the result was inactive.

For `O=[N+]([O-])c1c(Cl)c(Cl)c(Cl)c(Cl)c1Cl`, the outcome was inactive.

Read-out in a further assay: Monocyte Chemoattractant Protein-1 (MCP1), CCL2 (gene 6347)
Kind of assay: BSK_CASM3C_MCP1: BioMAP Diversity Plus: CASM3C Assay for Monocyte Chemoattractant Protein-1 (MCP1) Biomarker Activity (AID 2283046).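 Further: MCP-1 level quantified by ELISA 24 h after dosing.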 The following applies: primary human coronary artery smooth muscle cells; actives raise or lower the signal.
`O=C(O)C(F)(F)C(F)(F)C(F)(F)C(F)(F)C(F)(F)C(F)(F)C(F)(F)F`: the outcome was inactive.

Turning to `COP(=O)(OC)OC=C(Cl)Cl`, the outcome was inactive.

As for `COP(=S)(OC)Oc1ccc([N+](=O)[O-])cc1`, the AC50 is 877 nM (active).

For `O=C(NC(=O)c1c(F)cccc1F)Nc1ccc(OC(F)(F)C(F)OC(F)(F)F)c(Cl)c1` (stereo unspecified), the result was inactive.

On to `CCc1ccc(C(=O)NN(C(=O)c2cc(C)cc(C)c2)C(C)(C)C)cc1`, for which the outcome was inactive.

As for `COC(=O)c1ccccc1S(=O)(=O)NC(=O)N(C)c1nc(C)nc(OC)n1`, the outcome was inactive.

As to `COC(=O)c1ccccc1CS(=O)(=O)NC(=O)Nc1nc(OC)cc(OC)n1`, the outcome was inactive.

Consider `O=C(O)CCCOc1ccc(Cl)cc1Cl`, for which the result was inactive.

Take `O=[N+]([O-])/N=C1\NCCN1Cc1ccc(Cl)nc1`: the outcome was inactive.

Take `Cc1[nH]c(=O)n(C(C)(C)C)c(=O)c1Cl`: the outcome was inactive.

For the compound `CC(C)(C)C(O)C(Oc1ccc(Cl)cc1)n1cncn1` (stereo unspecified), the outcome was inactive.

For `CCOCN(C(=O)CCl)c1c(C)cccc1CC`, the result was inactive.

Turning to `[2H]C1([2H])[n+]2ccccc2-c2cccc[n+]2C1([2H])[2H]`, the AC50 was 156 nM (active).

For the compound `CCOc1nc(NC)nc(NC(=O)NS(=O)(=O)c2ccccc2C(=O)OC)n1`, the result was inactive.

Turning to `Cc1cc(C)nc(NC(=O)NS(=O)(=O)c2ccccc2C(=O)OC2COC2)n1`, the result was inactive.

Take `COc1nn(CSP(=S)(OC)OC)c(=O)s1`: the result was inactive.

Regarding `Oc1ccc(Cl)cc1Cc1ccccc1`, the concentration at half-maximal activity (AC50) is 37.5 µM (active) [middle of 4 runs].

On to `CCOC1Oc2ccc(OS(C)(=O)=O)cc2C1(C)C` (stereo unspecified), for which the outcome was inactive.

On to `ClC1C(Cl)C(Cl)C(Cl)C(Cl)C1Cl` (stereo unspecified), for which the result was inactive.

As for `N#CN`, the outcome was inactive.

As for `CC1(c2ccc(Oc3ccccc3)cc2)OC(=O)N(Nc2ccccc2)C1=O` (stereo unspecified), the result was inactive.

For `CCCN(CCC)c1c([N+](=O)[O-])cc(C(F)(F)F)cc1[N+](=O)[O-]`, the outcome was inactive.

Consider `COc1cc(OC)nc(NC(=O)NS(=O)(=O)c2cc(NC=O)ccc2C(=O)N(C)C)n1`, for which the result was inactive.

Regarding `O=S(=O)(O)C(F)(F)C(F)(F)C(F)(F)C(F)(F)C(F)(F)C(F)(F)C(F)(F)C(F)(F)F`, the result was inactive.

Regarding `N#Cc1c(Cl)c(Cl)c(Cl)c(C#N)c1Cl`, the AC50 is 3560 nM (active).

In the case of `O=[N+]([O-])c1c(Cl)c(Cl)c(Cl)c(Cl)c1Cl`, the outcome was inactive.

A word on the AC50: it is the concentration giving half of the maximal activity seen.
